Laboratory results published in PubChem BioAssay AID1259374 (The Scripps Research Institute Molecular Screening Center, 2018).
The whole screen tested about 650,000 compounds, of which about 5,900 (0.91%) were called active. What follows is part of a selection rich in actives, with near analogues and random picks from the rest. A number with no mark means an inactive call. Rule as the data show it: active = inhibition above about 50%; inactive = the rest.

What follows are compounds tested against Microphthalmia-associated transcription factor (Homo sapiens) (UniProt O75030) (assay: MITF inhibitors, primary screen, biochemical, AlphaScreen, human (AID 1259374;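 also: 0% = vehicle wells with protein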)). Settings: AlphaScreen MITF homodimerization, bead proximity signal; at 2.6 µM; active compounds read high.
Microphthalmia-associated transcription factor (Homo sapiens), sequence (O75030 whole entry, looked up): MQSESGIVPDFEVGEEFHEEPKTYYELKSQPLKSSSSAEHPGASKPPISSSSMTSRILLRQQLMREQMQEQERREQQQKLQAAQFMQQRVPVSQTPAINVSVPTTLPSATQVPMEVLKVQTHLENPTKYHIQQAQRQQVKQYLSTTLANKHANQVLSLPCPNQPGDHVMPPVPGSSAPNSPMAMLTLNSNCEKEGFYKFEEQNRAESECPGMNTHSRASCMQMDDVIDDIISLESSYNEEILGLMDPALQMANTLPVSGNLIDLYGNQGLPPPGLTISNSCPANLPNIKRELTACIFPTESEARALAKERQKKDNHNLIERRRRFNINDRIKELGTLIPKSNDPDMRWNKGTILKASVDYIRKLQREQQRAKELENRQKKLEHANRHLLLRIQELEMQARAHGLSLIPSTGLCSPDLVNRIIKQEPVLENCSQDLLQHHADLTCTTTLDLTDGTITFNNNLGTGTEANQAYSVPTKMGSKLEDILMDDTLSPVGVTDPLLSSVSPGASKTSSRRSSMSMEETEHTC

SMILES	inhibition
COc1ccc(OC)c(CN2CCN(Cc3ccc(Cl)cc3)CC2)c1	82.1% (active)
O=C(c1ccccc1)N1CCN(C2CCCC2)CC1	52.8% (active)
COCCN1Cc2cccc(C(=O)Nc3cccc(F)c3)c2C1=O	-5.68%
COc1cc(CN2CCC(N3CCC(C(=O)NCC4CCCO4)CC3)CC2)cc(OC)c1 (stereo not given)	6.5%
CC(=O)NC(c1ccccc1)c1ccc2cccnc2c1O (stereo not given)	54.5% (active)
C=CCc1cc(C)ccc1OCC(O)Cn1cnc2ccccc21 (stereo not given)	4.8%
COc1cc(Br)cc(/C=N\NC(=O)c2ccc(C)nc2)c1O	60.8% (active)
C=CCNC(=O)c1cc2cc(Cl)ccc2oc1=O	12.4%
COCCN(C(=O)CN1C(=O)c2ccccc2C1=O)C1(C(=O)Nc2ccccc2)CCCC1	11.4%
Cn1c(=O)n(Cc2cc3c(cc2Cl)OCO3)c2cccnc21	13.7%
COc1ccc(NC(=O)CN2CCN(C)CC2)c(OC)c1	105% (active)
Cc1noc(C)c1S(=O)(=O)N1CCN(Cc2nc3ccccc3n2C)CC1	8.13%
COc1ccccc1C1CN(Cc2ccc(NC(C)=O)s2)Cc2ccccc2O1 (stereo not given)	1.08%
Cc1ccc(N(C(=O)C(C)Oc2ccccc2)C2C=CS(=O)(=O)C2)cc1 (stereo not given)	-4%
NC(=O)c1ccc(N=Cc2cccc(O)c2O)cc1	25.2%
Cn1c(-c2ccc(F)cc2)cnc1NCc1cccnc1	72.7% (active)
CC1=CC(C)(C)N2C(=O)C(=O)c3cc(OC(=O)C(C)(C)C)cc1c32	-9.06%
COc1ccc(NC(=O)c2cc(S(=O)(=O)NCCc3ccccc3)ccc2F)cc1	9.24%
COc1cc(CN2CCN(C3CCCC3)C(CCO)C2)cc(OC)c1OC (stereo not given)	-4.18%
COc1cc(CN2CCN(Cc3ccc(C)cc3)CC2)c([N+](=O)[O-])cc1OC	80.6% (active)
O=C1c2ccccc2C(O)N1Cc1ccccc1 (stereo not given)	3.72%
CCOC(=O)CSc1ccc(C(=O)N2CCN(Cc3ccc(OC)c(OC)c3OC)CC2)cc1[N+](=O)[O-]	-5.49%
COC(=O)c1c(OC2CCCC2)cc(=O)n2c1CCN(Cc1cccnc1)CC2	2.84%
CC(=O)N1CCN(C(=O)c2ccc(N3CC4CC(C3)c3cccc(=O)n3C4)c(NC(=O)c3cccnc3)c2)CC1 (stereo not given)	60% (active)

SMILES	inhibition
C/C(N)=C(/C#N)C(=O)COC(=O)c1c2c(nc3ccccc13)/C(=C/c1ccco1)CC2	81.7% (active)
CCOc1cc(CN2CCC(n3nccc3NC(=O)C(C)(C)C)CC2)ccc1OC	-3.52%
COc1ccc(OC)c(CN2CCC(C(=O)NCC(C)C)CC2)c1	10.5%
O=C(NCCc1ccc(F)cc1)c1ccc(Br)o1	-9.44%
CCc1ccccc1NC(=O)c1cc2nc(-c3cccs3)cc(C(F)(F)F)n2n1	23.3%
COc1ccc(/C=N/N2CCN(C)CC2)cc1OCc1ccccc1	21.7%
COCCn1c(=S)[nH]c2cc(C(=O)NCCC3=CCCCC3)ccc2c1=O	0.32%
Oc1c(C(Nc2ccccn2)c2ccc(OC(F)F)cc2)ccc2cccnc12 (stereo not given)	12.2%
COc1ccc2c(c1)OC(C)CN(C(=O)C1CCCCCN1C)C2 (stereo not given)	1.95%
CCCC(=O)NC(c1ccccc1OC)c1cc([N+](=O)[O-])c2cccnc2c1O (stereo not given)	56.2% (active)
CCCCCc1ccc(-c2ccc(C(=O)Oc3ccc(-c4ccccc4)cc3)cc2)nc1	3.19%
COc1ccc(OC)c(-n2nnnc2SCC(=O)N2CCc3ccccc32)c1	9.95%
CNC(=O)/C(C#N)=C/c1cn(CC(=O)NCCOC)c2ccccc12	5.66%
c1ccc(CCc2nnc3n2CCN(Cc2cccnc2)CC3)cc1	4.85%
COc1cccc(C2C(C(=O)OC(C)C)=C(C)NC3=C2C(=O)CC(c2ccc(Cl)cc2)C3)c1OC (stereo not given)	-2.22%
COc1cc(CN2CCN(Cc3cc(OC)c(OC)cc3OC)CC2)cc(OC)c1	75.9% (active)
COc1ccc(N(C(=O)Cc2nc(N)n[nH]2)C2(C(=O)Nc3ccccc3)CCCCC2)cc1	-1.47%
COc1ccccc1C(=O)N/N=C/c1ccc(O)cc1O	23.2%
C[C@H](O)[C@H]1NC(=O)[C@H]2CN(C(=O)c3ccccc3)CCN2C1=O	-12.5%
COc1ccc(C2C(C(C)=O)=C(C)N=C3SCC(=O)N32)c(OC)c1 (stereo not given)	63.8% (active)
CCN(CC)S(=O)(=O)c1ccc(OCC(=O)Nc2ccc(C(C)=O)cc2)c([N+](=O)[O-])c1	-5.88%
COc1cccc(CN2CCN(Cc3ccc(SC)cc3)CC2)c1OC	41%
COc1ccc(CN[C@H]2C[C@H]3C(=O)N[C@@H](C(C)C)C(=O)N3C2)cc1	16%
NS(=O)(=O)c1cccc(NC(=O)COc2ncnc3sc(-c4ccccc4)cc23)c1	51.8% (active)

SMILES	inhibition
Cc1ccc(NC(=O)c2cc3n(n2)C(C(F)(F)F)CC(c2ccc(Cl)c(Cl)c2)N3)cc1C (stereo not given)	12.4%
COc1ccccc1N1C(=O)c2ccc(C(=O)NN3C(=O)c4ccccc4C3=O)cc2C1=O	11.1%
c1ccc(CNc2cc(N3CCc4ccccc4C3)ncn2)cc1	-8.87%
Cc1cc(NC(=O)/C=C/C(=O)N(CC(=O)NC2CCCC2)c2ccc(F)cc2)no1	75% (active)
O=C(C1CCN(Cc2nc3ccccc3[nH]2)CC1)N1CCN(c2ccc(Cl)nn2)CC1	-4.97%
COc1ccc(CN2CCN(Cc3ccccc3C)CC2)c(OC)c1OC	56.1% (active)
Cc1ccc(/C=C2\N=C(c3cccc(I)c3)OC2=O)cc1	12.7%
CCCCc1ccc(Nc2nc3ccccc3nc2NS(=O)(=O)c2ccc(Cl)cc2)cc1	1.24%
Cc1cc(C)c(S(=O)(=O)N(C)CCO)cc1N(C)S(=O)(=O)c1ccc(Cl)cc1	-12%
O=C(c1cccs1)N1CCC(N2CCN(Cc3ccccc3)CC2)CC1	76.7% (active)
O=C(NCCc1ccc(O)cc1)C1CCN(c2ccc(Nc3ccc4ncccc4c3)nn2)CC1	14.1%
Cc1cc(C)nc(NC(=O)c2ccccc2Br)c1	-3%
CC(C)(C)c1ccc(OCC(=O)OCC(=O)Nc2sc3c(c2C(N)=O)CCC3)cc1	0.98%
O=C(NCc1ccc(Cl)cc1)C1CCN(c2nnnn2-c2ccccc2)CC1	5.24%
CCC(C)c1ccccc1NC(=O)C(C)Cl (stereo not given)	-5.29%
CCOC(=O)c1ccc(NC(=O)CCc2c(C)nc3nc(CN)nn3c2C)cc1	6.45%
CC(=O)C1=C(O)C(=O)N(CCCN(C)C)C1c1ccc(Br)cc1 (stereo not given)	4.38%
CCCCC(=O)Nc1nc(-c2ccc(I)cc2)cs1	-1.42%
Fc1cccc(Cl)c1CSc1nnc2ncccn12	-8.92%
O=C(Nc1ccc(-c2ccncc2)c(C(F)(F)F)c1)C1COc2ccccc2O1 (stereo not given)	53.1% (active)
CSc1nnc(SCc2nc3sc(C(=O)O)c(C)c3c(=O)[nH]2)s1	55.8% (active)
COc1ccc(CN2CCCCC2)c(OC)c1	-6.28%
CCOc1ccc(-c2ncnn2-c2sc3c(c2C#N)CCCC3)cc1	-3.27%
CCOc1cc(/C=N/O)ccc1OCc1cccc(F)c1	9.06%

SMILES	inhibition
COc1ccc2c(c1)CC(C(=O)Nc1ccc(-c3cn[nH]c3)cc1C(=O)NCc1ccccc1)CO2 (stereo not given)	24.1%
Cn1ccnc1SCc1cc(=O)c(OC(=O)c2ccccc2I)co1	-3.29%
COCc1nc2ccccc2n1CCc1noc(-c2cccs2)n1	8.99%
CCNC(=O)CSc1ccc(C)cc1	1.07%
Cc1ccccc1-n1c(=S)sc2c(=O)n(-c3ccccc3)c(SCc3cc(=O)n4cc(Cl)ccc4n3)nc21	-24.2%
CCCC(=O)N=c1sc2cc(S(C)(=O)=O)ccc2n1C	19%
O=C(Nc1cc(Cl)ccc1Cl)c1cc(C2CC2)on1	-4.67%
CCCOc1ccc(C2C(=O)N(C3CCCCCC3)CC(=O)N2CC2COc3ccccc3O2)cc1OC (stereo not given)	14.9%
COc1ccc(CN2CCN(S(=O)(=O)c3cc(Br)c(Br)s3)CC2)c(OC)c1OC	19.2%
COc1ccc2c(c1)CC(C(=O)Nc1ccc(-c3ccncc3)cc1Oc1ccccc1)CO2 (stereo not given)	12.9%
Cc1ccn2cc(-c3ccc(NS(=O)(=O)c4ccc(I)cc4)cc3)nc2n1	-8%
Cc1ccc(C(C)(C)C)c(OCCN2CCNCC2)c1	46.6%
CN(C)/N=C/C=C1\CCC/C(=C\c2ccc([N+](=O)[O-])cc2)C1=O	-2.41%
COc1ccccc1/C=C1\SC(=S)N(CCC(=O)Nc2nc(C)cs2)C1=O	13.4%
CC(C)CCN1CCNC(=O)C1CC(=O)N1CCCO1 (stereo not given)	1.48%
CC1=C(C(=O)OCC(C)C)C(c2cccc(OCc3ccccc3)c2)C2=C(CCCC2=O)N1 (stereo not given)	0.37%
O=S(=O)(c1cc(Br)ccc1Br)N1CCN(CCO)CC1	7.82%
CC(C)C(Nc1nc(N2CCC[C@H]2C(=O)O)ccc1[N+](=O)[O-])C(=O)O (stereo not given in full)	4.19%
Cn1c(C(=O)O)c(CC(=O)Nc2ccc(F)cc2)c2ccccc21	-7.75%
O=C(CSc1ccc(-c2ccccn2)nn1)Nc1ccccc1	49.6%
O=C(O)CNC(=O)/C(=C/c1ccc2c(c1)OCO2)NC(=O)c1cccc(Br)c1	-6.12%
O=C(Cc1cccs1)N/N=C\C=C\c1ccco1	64.5% (active)
N#CC1=C(N)Oc2n[nH]c(-c3ccccc3)c2C1c1cc(Cl)cc(Cl)c1OC(=O)N1CCOCC1 (stereo not given)	1.7%
